# Measured values from the supplement of paper PMC6607015.
# Where a name gives a salt, the structure may show the parent alone.
# Experiments:
# Conditions in all cases: compound concentration in added solution (µM; 5 µl added to 20 µl cells): 10; 18 h
# A431 [1] = test: LBPA endosome anti-LBPA integrated intensity (sum per cell), Z-score; higher = more LBPA staining
# Method in brief: (§1)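 Duplicate 384-well imaging plates were prepared with 5 µl of 10 µM compound solution per well, and 3,500 HeLa MZ or A431 cells in 20 µl were added on top. Following 18 h of incubation and fixation in 4% PFA, cells received 6C4 anti-LBPA antibody, filipin, propidium iodide and CellTracker green. Four images per well at 20× were segmented in MetaXpress to yield per-cell integrated LBPA or filipin intensity, whole-cell or within LBPA endosomes. These intensities are reported as Z-scores normalised in AcuityXpress.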
# HeLa MZ [2] = test: as above
# Method in brief: as §1
# A431 [3] = test: whole-cell filipin (free cholesterol) integrated intensity, Z-score; higher = more cholesterol staining
# Method in brief: as §1
# HeLa MZ [4] = test: as above
# Method in brief: as §1
# A431 [5] = test: filipin (cholesterol) integrated intensity within LBPA endosomes, Z-score; higher = more cholesterol in LBPA endosomes
# Method in brief: as §1
# HeLa MZ [6] = test: as above
# Method in brief: as §1
structure (smiles),measurement,setting,value
Clc1ccc(C(Cn2ccnc2)OCc2c(Cl)cccc2Cl)c(Cl)c1 (stereo unspecified) [Isoconazole],LBPA endosome anti-LBPA integrated intensity (z-score),A431 [1],-0.0559
same,LBPA endosome anti-LBPA integrated intensity (z-score),HeLa MZ [2],1.26
same,whole-cell filipin (z-score),A431 [3],-0.00171
same,whole-cell filipin (z-score),HeLa MZ [4],-0.264
same,filipin (z-score),A431 [5],0.0343
same,filipin (z-score),HeLa MZ [6],0.0567
O=C(O[C@@H]1C[C@@H]2C[C@H]3C[C@H](C1)N2CC3=O)c1c[nH]c2ccccc12 [Dolasetron mesilate],LBPA endosome anti-LBPA integrated intensity (z-score),A431 [1],-0.534
same,LBPA endosome anti-LBPA integrated intensity (z-score),HeLa MZ [2],-0.27
same,whole-cell filipin (z-score),A431 [3],-0.669
same,whole-cell filipin (z-score),HeLa MZ [4],0.0841
same,filipin (z-score),A431 [5],-0.498
same,filipin (z-score),HeLa MZ [6],-0.224
CN1C(=O)OC(C)(C)C1=O [Trimethadione],LBPA endosome anti-LBPA integrated intensity (z-score),A431 [1],-0.446
same,LBPA endosome anti-LBPA integrated intensity (z-score),HeLa MZ [2],-0.0741
same,whole-cell filipin (z-score),A431 [3],-0.388
same,whole-cell filipin (z-score),HeLa MZ [4],-0.0387
same,filipin (z-score),A431 [5],-0.476
same,filipin (z-score),HeLa MZ [6],-0.496
CC(C)NCC(O)COc1cccc2[nH]ccc12 (stereo unspecified) [Pindolol],LBPA endosome anti-LBPA integrated intensity (z-score),A431 [1],-0.195
same,LBPA endosome anti-LBPA integrated intensity (z-score),HeLa MZ [2],-0.563
same,whole-cell filipin (z-score),A431 [3],-0.497
same,whole-cell filipin (z-score),HeLa MZ [4],-0.0997
same,filipin (z-score),A431 [5],-0.329
same,filipin (z-score),HeLa MZ [6],-0.129
C=C(CC)C(=O)c1ccc(OCC(=O)O)c(Cl)c1Cl [Ethacrynic acid],LBPA endosome anti-LBPA integrated intensity (z-score),A431 [1],-0.359
same,LBPA endosome anti-LBPA integrated intensity (z-score),HeLa MZ [2],-0.213
same,whole-cell filipin (z-score),A431 [3],-0.0585
same,whole-cell filipin (z-score),HeLa MZ [4],0.416
same,filipin (z-score),A431 [5],-0.423
same,filipin (z-score),HeLa MZ [6],-0.312
CN(C)c1ccc(O)c2c1C[C@H]1C[C@H]3[C@H](N(C)C)C(O)=C(C(N)=O)C(=O)[C@@]3(O)C(O)=C1C2=O [Minocycline hydrochloride],LBPA endosome anti-LBPA integrated intensity (z-score),A431 [1],-0.618
same,LBPA endosome anti-LBPA integrated intensity (z-score),HeLa MZ [2],-1.91
same,whole-cell filipin (z-score),A431 [3],-1.01
same,whole-cell filipin (z-score),HeLa MZ [4],-1.52
same,filipin (z-score),A431 [5],-0.639
same,filipin (z-score),HeLa MZ [6],-0.888
CC(Oc1c(Cl)cccc1Cl)C1=NCCN1 (stereo unspecified) [Lofexidine],LBPA endosome anti-LBPA integrated intensity (z-score),A431 [1],-0.44
same,LBPA endosome anti-LBPA integrated intensity (z-score),HeLa MZ [2],0.792
same,whole-cell filipin (z-score),A431 [3],-0.761
same,whole-cell filipin (z-score),HeLa MZ [4],-0.717
same,filipin (z-score),A431 [5],-0.424
same,filipin (z-score),HeLa MZ [6],-0.23
C=CC[N@@+]12CC[C@@]34c5ccccc5N5/C=C6/[C@H]7C[C@H]8[C@@]9(CC[N@@+]8(CC=C)C/C7=C/CO)c7ccccc7N(/C=C(/[C@@H](C[C@@H]31)/C(=C\CO)C2)[C@H]54)[C@@H]69 [Alcuronium chloride],LBPA endosome anti-LBPA integrated intensity (z-score),A431 [1],-0.441
same,LBPA endosome anti-LBPA integrated intensity (z-score),HeLa MZ [2],-0.288
same,whole-cell filipin (z-score),A431 [3],0.269
same,whole-cell filipin (z-score),HeLa MZ [4],2.33
same,filipin (z-score),A431 [5],-0.417
same,filipin (z-score),HeLa MZ [6],-0.254
NCCCC[C@H](N[C@@H](CCc1ccccc1)C(=O)O)C(=O)N1CCC[C@H]1C(=O)O [Lisinopril],LBPA endosome anti-LBPA integrated intensity (z-score),A431 [1],-0.555
same,LBPA endosome anti-LBPA integrated intensity (z-score),HeLa MZ [2],-0.949
same,whole-cell filipin (z-score),A431 [3],-0.886
same,whole-cell filipin (z-score),HeLa MZ [4],-0.862
same,filipin (z-score),A431 [5],-0.636
same,filipin (z-score),HeLa MZ [6],-0.71
Cc1cn[nH]c1 [Fomepizole],LBPA endosome anti-LBPA integrated intensity (z-score),A431 [1],-0.605
same,LBPA endosome anti-LBPA integrated intensity (z-score),HeLa MZ [2],-0.603
same,whole-cell filipin (z-score),A431 [3],-0.686
same,whole-cell filipin (z-score),HeLa MZ [4],-0.874
same,filipin (z-score),A431 [5],-0.557
same,filipin (z-score),HeLa MZ [6],-0.633
CCOC(=O)[C@H](CCc1ccccc1)N[C@@H](C)C(=O)N1[C@H](C(=O)O)C[C@@H]2CCC[C@@H]21 [Ramipril],LBPA endosome anti-LBPA integrated intensity (z-score),A431 [1],-0.401
same,LBPA endosome anti-LBPA integrated intensity (z-score),HeLa MZ [2],-1.57
same,whole-cell filipin (z-score),A431 [3],-0.0336
same,whole-cell filipin (z-score),HeLa MZ [4],-0.633
same,filipin (z-score),A431 [5],-0.446
same,filipin (z-score),HeLa MZ [6],-0.529
CC(=C(CCO)SSCC1CCCO1)N(C=O)Cc1cnc(C)nc1N (stereo in doubt) [Fursultiamine Hydrochloride],LBPA endosome anti-LBPA integrated intensity (z-score),A431 [1],-0.412
same,LBPA endosome anti-LBPA integrated intensity (z-score),HeLa MZ [2],-0.276
same,whole-cell filipin (z-score),A431 [3],-0.00261
same,whole-cell filipin (z-score),HeLa MZ [4],0.173
same,filipin (z-score),A431 [5],-0.513
same,filipin (z-score),HeLa MZ [6],-0.472
Nc1nnc(-c2cccc(Cl)c2Cl)c(N)n1 [Lamotrigine],LBPA endosome anti-LBPA integrated intensity (z-score),A431 [1],-0.222
same,LBPA endosome anti-LBPA integrated intensity (z-score),HeLa MZ [2],1.64
same,whole-cell filipin (z-score),A431 [3],0.954
same,whole-cell filipin (z-score),HeLa MZ [4],3.15
same,filipin (z-score),A431 [5],-0.396
same,filipin (z-score),HeLa MZ [6],-0.375
CC1Cc2ccccc2N1NC(=O)c1ccc(Cl)c(S(N)(=O)=O)c1 (stereo unspecified) [Indapamide],LBPA endosome anti-LBPA integrated intensity (z-score),A431 [1],-0.302
same,LBPA endosome anti-LBPA integrated intensity (z-score),HeLa MZ [2],0.5
same,whole-cell filipin (z-score),A431 [3],-0.729
same,whole-cell filipin (z-score),HeLa MZ [4],-0.419
same,filipin (z-score),A431 [5],-0.453
same,filipin (z-score),HeLa MZ [6],-0.438
"C[C@](N)(Cc1ccc(O)c(O)c1)C(=O)O [Methyldopa (L,-)]",LBPA endosome anti-LBPA integrated intensity (z-score),A431 [1],-0.446
same,LBPA endosome anti-LBPA integrated intensity (z-score),HeLa MZ [2],-0.811
same,whole-cell filipin (z-score),A431 [3],-0.449
same,whole-cell filipin (z-score),HeLa MZ [4],0.0391
same,filipin (z-score),A431 [5],-0.366
same,filipin (z-score),HeLa MZ [6],-0.319
COc1cc2ncnc(Nc3ccc(F)c(Cl)c3)c2cc1OCCCN1CCOCC1 [Gefitinib],LBPA endosome anti-LBPA integrated intensity (z-score),A431 [1],3.94
same,LBPA endosome anti-LBPA integrated intensity (z-score),HeLa MZ [2],2.43
same,whole-cell filipin (z-score),A431 [3],0.816
same,whole-cell filipin (z-score),HeLa MZ [4],0.788
same,filipin (z-score),A431 [5],2.49
same,filipin (z-score),HeLa MZ [6],2.83
Nc1nc(NC2CC2)c2ncn([C@H]3C=C[C@@H](CO)C3)c2n1 [Abacavir Sulfate],LBPA endosome anti-LBPA integrated intensity (z-score),A431 [1],-0.557
same,LBPA endosome anti-LBPA integrated intensity (z-score),HeLa MZ [2],-0.156
same,whole-cell filipin (z-score),A431 [3],-0.517
same,whole-cell filipin (z-score),HeLa MZ [4],-0.596
same,filipin (z-score),A431 [5],-0.478
same,filipin (z-score),HeLa MZ [6],-0.612
N#Cc1ccc(C2CCCc3cncn32)cc1 (stereo unspecified) [Fadrozole hydrochloride],LBPA endosome anti-LBPA integrated intensity (z-score),A431 [1],-0.639
same,LBPA endosome anti-LBPA integrated intensity (z-score),HeLa MZ [2],-1.49
same,whole-cell filipin (z-score),A431 [3],-1.18
same,whole-cell filipin (z-score),HeLa MZ [4],-0.874
same,filipin (z-score),A431 [5],-0.538
same,filipin (z-score),HeLa MZ [6],-0.502
CN(C)CCCN1c2ccccc2Sc2ccc(C(F)(F)F)cc21 [Triflupromazine hydrochloride],LBPA endosome anti-LBPA integrated intensity (z-score),A431 [1],3.06
same,LBPA endosome anti-LBPA integrated intensity (z-score),HeLa MZ [2],1.61
same,whole-cell filipin (z-score),A431 [3],0.711
same,whole-cell filipin (z-score),HeLa MZ [4],0.675
same,filipin (z-score),A431 [5],2.23
same,filipin (z-score),HeLa MZ [6],2.87
Cc1onc(-c2c(F)cccc2Cl)c1C(=O)N[C@@H]1C(=O)N2[C@@H]1SC(C)(C)[C@@H]2C(=O)O [Flucloxacillin sodium],LBPA endosome anti-LBPA integrated intensity (z-score),A431 [1],-0.384
same,LBPA endosome anti-LBPA integrated intensity (z-score),HeLa MZ [2],0.147
same,whole-cell filipin (z-score),A431 [3],-0.112
same,whole-cell filipin (z-score),HeLa MZ [4],-0.558
same,filipin (z-score),A431 [5],-0.348
same,filipin (z-score),HeLa MZ [6],-0.62
O=c1[nH]c(=O)n([C@H]2C[C@H](O)[C@@H](CO)O2)cc1I [Idoxuridine],LBPA endosome anti-LBPA integrated intensity (z-score),A431 [1],-0.506
same,LBPA endosome anti-LBPA integrated intensity (z-score),HeLa MZ [2],0.506
same,whole-cell filipin (z-score),A431 [3],-0.368
same,whole-cell filipin (z-score),HeLa MZ [4],0.357
same,filipin (z-score),A431 [5],-0.479
same,filipin (z-score),HeLa MZ [6],-0.063
CC(CNC1CCCCC1)OC(=O)c1ccccc1 (stereo unspecified) [Hexylcaine hydrochloride],LBPA endosome anti-LBPA integrated intensity (z-score),A431 [1],-0.125
same,LBPA endosome anti-LBPA integrated intensity (z-score),HeLa MZ [2],-0.0338
same,whole-cell filipin (z-score),A431 [3],-0.478
same,whole-cell filipin (z-score),HeLa MZ [4],-0.747
same,filipin (z-score),A431 [5],-0.345
same,filipin (z-score),HeLa MZ [6],-0.436
CCC1NC(=O)c2cc(S(N)(=O)=O)c(Cl)cc2N1 (stereo unspecified) [Quinethazone],LBPA endosome anti-LBPA integrated intensity (z-score),A431 [1],-0.328
same,LBPA endosome anti-LBPA integrated intensity (z-score),HeLa MZ [2],-1.04
same,whole-cell filipin (z-score),A431 [3],0.366
same,whole-cell filipin (z-score),HeLa MZ [4],0.147
same,filipin (z-score),A431 [5],-0.404
same,filipin (z-score),HeLa MZ [6],-0.386
CCc1nc(N)nc(N)c1-c1ccc(Cl)cc1 [Pyrimethamine],LBPA endosome anti-LBPA integrated intensity (z-score),A431 [1],0.585
same,LBPA endosome anti-LBPA integrated intensity (z-score),HeLa MZ [2],0.917
same,whole-cell filipin (z-score),A431 [3],0.585
same,whole-cell filipin (z-score),HeLa MZ [4],-0.093
same,filipin (z-score),A431 [5],-0.133
same,filipin (z-score),HeLa MZ [6],-0.422
COc1ccccc1OCC(O)CO (stereo unspecified) [Guaifenesin],LBPA endosome anti-LBPA integrated intensity (z-score),A431 [1],-0.398
same,LBPA endosome anti-LBPA integrated intensity (z-score),HeLa MZ [2],-0.463
same,whole-cell filipin (z-score),A431 [3],-0.553
same,whole-cell filipin (z-score),HeLa MZ [4],-0.523
same,filipin (z-score),A431 [5],-0.471
same,filipin (z-score),HeLa MZ [6],-0.504
CNC(=C[N+](=O)[O-])NCCSCc1ccc(CN(C)C)o1 [Ranitidine hydrochloride],LBPA endosome anti-LBPA integrated intensity (z-score),A431 [1],-0.424
same,LBPA endosome anti-LBPA integrated intensity (z-score),HeLa MZ [2],0.0515
same,whole-cell filipin (z-score),A431 [3],-1.03
same,whole-cell filipin (z-score),HeLa MZ [4],-1.05
same,filipin (z-score),A431 [5],-0.524
same,filipin (z-score),HeLa MZ [6],-0.559
